Laboratory results reported in PubChem BioAssay (NCATS).
Several values for one entry are separate records, joined by “and”; a condition that tells them apart may be missing. Equal entries are not always repeated. Records with an inconclusive call do not appear. Activity calls are given as the source filed them. Unless noted, the call rests on the fitted dose curve.

Assays:
[1] = qHTS drug screen for cell cycle checkpoint inhibitors in PARPi-resistant BRCA-mutant ovarian cancer cell lines. (AID 1963452); conditions: PEO1/OlaR viability, CellTiter-Glo luminescence, 96 h; for Z-AUC: stronger effect = lower value; further: potency means the concentration at half of the fitted maximal effect
Outline: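 PEO1, PEO4 and PEO1/OlaR ovarian cancer cells, 600 per well, exposed 96 h at 37C to a dilution series. Viability read by CellTiter-Glo luminescence, normalized to DMSO and empty wells; activity summarized as Z-AUC.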

[2] = Dual reporter qHTS for antagonist of Pregnane X Receptor (hPXR) against the NCATS DSHEA and TCM libraries: Fluorescence Readout (AID 1920061; active means well fitted curve in the direction sought with a large enough effect; further: 0% is about no effect); conditions: PXR dual reporter cells, antagonist mode; series mostly up to 40 µM
Outline: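 hPXR-Luc HepG2 cells exposed 24 h at 37 C to compounds with 2 uM rifampicin in antagonist mode; luciferase luminescence measured by ONE-Glo, with CellTiter-Fluor viability read beforehand.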

[3] = measured here: PEO1 parental Z-AUC

Row | SMILES | Z-AUC [1] | Z-AUC [1, 3] | Z-AUC ([1]; measured here: PEO4 Z-AUC) | outcome [2] | Potency [1]
1 | c1ccc(-c2ccc(CNc3nc(-c4ccccn4)nnc3-c3ccccc3)cc2)cc1 | -1.09 (inactive) | -0.646 | -0.501 | – | –
2 | Cn1cc(-c2ccc(F)c(C(F)(F)F)c2)nc1C1CCN(c2ncnc3[nH]ncc23)CC1 | -0.225 (inactive) | -0.264 | -0.487 | – | –
3 | C=CC(=O)N1CCC(Oc2cc3c(Nc4ccc(Cl)c(Cl)c4F)ncnc3cc2OC)CC1 | -0.983 (inactive) | -1.08 | -0.834 | – | –
4 | COc1cc2c(cc1OC(C)C)[C@H](c1ccc(Cl)cc1)N(c1ccc(N(C)CC3CCC(N4CCN(C)C(=O)C4)CC3)cc1)C(=O)C2 (some centres undefined) | 0.694 (inactive) | 0.366 | 0.545 | – | –
5 | CCCCCCCCCC(=O)O | – | – | – | inactive | –
6 | C[C@@H](c1ccc2nccn2c1)n1nnc2ncc(-c3cnn(C)c3)nc21 | -0.155 (inactive) | -0.0646 | -0.199 | – | –
7 | COc1cccc(-c2cc(F)ccc2C2Cc3nc(N)nc(C)c3C(=O)N2)n1 (centres undefined) | -1.35 (inactive) | -1.35 | -0.552 | – | –
8 | C1=C/COCc2cc(ccc2OCCN2CCCC2)Nc2nccc(n2)-c2cccc(c2)COC/1 | -1.05 (inactive) | -1.19 | -0.941 | – | –
9 | O=C(NCC(=O)N1CCCC1)Nc1ccc2cnccc2c1 | -0.618 (inactive) | -0.349 | -1.01 | – | –
10 | c1cc(-c2cnn3cc(-c4ccc(N5CCNCC5)cc4)cnc23)c2cccnc2c1 | -1.26 (inactive) | -1.26 | -1.83 | – | –
11 | O=C(O)CC(O)(CC(=O)O)C(=O)O | – | – | – | inactive | –
12 | C[C@@H]1COCCN1c1cc(=O)n2c(n1)N(Cc1cncc(Cl)c1)[C@H](C(F)(F)F)CC2 | -0.103 (inactive) | -0.0406 | -0.0495 | – | –
13 | CC(=O)C1=C(O)C=C2Oc3c(C(C)=O)c(O)c(C)c(O)c3[C@]2(C)C1=O | – | – | – | inactive | –
14 | COc1ccccc1C(=O)Nc1cc2c(cc1N1CCCC1)n(C)c(=O)n2C | -1.16 (inactive) | -0.583 | -0.727 | – | –
15 | CCCCOC(=O)NS(=O)(=O)c1sc(CC(C)C)cc1-c1ccc(Cn2ccnc2)cc1 | 0.282 (inactive) | 0.365 | 0.449 | – | –
16 | Cc1ccc(C(=O)Nc2ccc(CN3CCN(C)CC3)c(C(F)(F)F)c2)cc1C#Cc1cnc2[nH]ncc2c1 | -1.39 (inactive) | -0.429 | -0.168 | – | –
17 | O=C([C@@H](Cc1cccc(C(F)(F)F)c1)NS(=O)(=O)c1cc(F)c2c(c1)CCNC2)N1CCCC1 | -0.343 (inactive) | -0.218 | -0.109 | – | –
18 | C=CC(=O)Nc1ccc2ncnc(Nc3cccc(Br)c3)c2c1 | -0.896 (inactive) | -1.05 | -0.968 | – | –
19 | Cn1cc(-c2ccc3c(c2)CCN3C(=O)Cc2cccc(C(F)(F)F)c2)c2c(N)ncnc21 | -1.17 (inactive) | -0.267 | -1.2 | – | –
20 | Cc1cnc(-c2ccccc2C(C)C)nc1NCc1ccc(-n2ccnn2)cc1 | 1.08 (inactive) | 1.04 | 1.31 | – | –
21 | C=CC(=O)Nc1cccc(Nc2nc(Nc3ccc(OCCOC)cc3)ncc2F)c1 | -0.82 (inactive) | -1.21 | -1.08 | – | –
22 | OC(c1ccc(-c2ccc(CN3CCN(Cc4ccncc4)CC3)cc2)c(F)c1)(C(F)(F)F)C(F)(F)F | -1.4 (inactive) | -0.566 | -0.000497 | – | –

Row | SMILES | Z-AUC [1] | Z-AUC [1, 3] | Z-AUC ([1]; measured here: PEO4 Z-AUC) | outcome [2] | Potency [1]
23 | C=C1[C@H]2CC[C@H](C(=O)O)[C@@]23CC[C@H](C3)C1(C)C | – | – | – | inactive | –
24 | CC(C)(CNC(=O)c1cccc(-c2noc(C(F)(F)F)n2)c1)c1coc(-c2ccccc2)n1 | 0.0442 (inactive) | 0.732 | 0.975 | – | –
25 | COc1cc(N2CCC(N)CC2)ccc1Nc1ncc(Cl)c(-c2c[nH]c3ccccc23)n1 | -1.17 (inactive) | -1.5 | -2.07 | – | –
26 | Cc1[nH]c(/C=C2\C(=O)Nc3ccc(F)cc32)c(C)c1C(=O)NCCN1CCCC1 | 0.66 (inactive) | 0.734 | 0.596 | – | –
27 | Cc1c(NC(=O)c2cc3c(s2)CCCC3)cccc1-c1cn(C)c(=O)c(Nc2ccc(C3C(=O)N(C)CCN3C)cc2)n1 (centres undefined) | 1.18 (inactive) | 0.426 | 0.277 | – | –
28 | CN1CC[C@@H](c2c(O)cc(O)c3c(=O)cc(-c4ccc(C(F)(F)F)cc4Cl)oc23)[C@@H]1CO | -0.123 (inactive) | 0.298 | 0.604 | – | –
29 | CC[C@@H](C)Nc1cc(C(=O)NC2CC3CCC(C2)N3c2ccc(C(=O)C3CC3)cn2)c(C)cc1C(N)=O (some centres undefined) | -1.08 (inactive) | -1.13 | -0.342 | – | –
30 | CC(/C=C/C(=O)NO)=C\[C@@H](C)C(=O)c1ccc(N(C)C)cc1 | -0.778 (inactive) | -0.861 | -1.61 | – | –
31 | Cn1ncnc1[C@H]1c2n[nH]c(=O)c3cc(F)cc(c23)N[C@@H]1c1ccc(F)cc1 | 0.447 (inactive) | -1.15 | -0.329 | – | –
32 | O=C(NC[C@H](O)CN1CCc2ccccc2C1)c1ccnc(NC2CCC2)c1 | -0.571 (inactive) | -0.416 | -0.212 | – | –
33 | Nc1nccc(-c2c(-c3ccc(F)cc3)ncn2C2CCCCC2)n1 | -0.78 (inactive) | 1.09 | 0.204 | – | –
34 | COc1cc(N2CCC(N3CCN(C)CC3)CC2)ccc1Nc1ncc(Cl)c(Nc2ccccc2P(C)(C)=O)n1 | – | -1.53 | -1.55 | – | 549 nM (active)
35 | C=CC(=O)Nc1cccc(Nc2nc(Nc3ccc(NC4CN(CCF)C4)cc3OC)ncc2C(F)(F)F)c1 | 0.83 (inactive) | 0.499 | 0.584 | – | –
36 | Cc1nc(NC(=O)N2CCC[C@H]2C(N)=O)sc1-c1ccnc(C(C)(C)C(F)(F)F)c1 | -0.211 (inactive) and -0.86 (inactive) | -0.228 and -0.204 | -0.403 and -0.389 | – | –
37 | C[C@@H](Nc1ncnc2[nH]c(-c3ccc(O)cc3)cc12)c1ccccc1 | 0.00552 (inactive) | 0.314 | 0.296 | – | –
38 | Cc1nc(-c2cn3c(n2)-c2ccc(-c4cnn(C(C)(C)C(N)=O)c4)cc2OCC3)n(C(C)C)n1 | -1.26 (inactive) | -0.764 | -0.716 | – | –
39 | CC(C)S(=O)(=O)c1ccc2nccc(Nc3ccc4scnc4c3)c2c1 | -0.9 (inactive) | -0.597 | -0.874 | – | –
40 | CC(C)NC(=O)COc1cccc(-c2nc(Nc3ccc4[nH]ncc4c3)c3ccccc3n2)c1 | – | -1.21 | -1.12 | – | 4360 nM (active)
41 | CC(C)NC(=O)N1CC[C@H](N=C2Nc3cc(F)ccc3N(CC(F)F)c3ccc(Cl)cc32)C1 | -0.974 (inactive) | -0.755 | -0.602 | – | –
42 | COCCNCc1ccc(-c2cc3nccc(Oc4ccc(NC(=O)C5(C(=O)Nc6ccc(F)cc6)CC5)cc4F)c3s2)nc1 | -0.956 (inactive) | -0.642 | -0.561 | – | –
43 | COc1ccc(-c2c(C)nn3c(NCCN4CCOCC4)cc(C)nc23)cc1OC | 0.717 (inactive) | 0.787 | 0.395 | – | –
44 | COc1ccc(-c2cnc3c(-c4cccc5ncccc45)cnn3c2)cc1 | -0.651 (inactive) | -0.725 | -0.465 | – | –

Row | SMILES | Z-AUC [1] | Z-AUC [1, 3] | Z-AUC ([1]; measured here: PEO4 Z-AUC) | outcome [2] | Potency [1]
45 | CCC(CC)C(c1ccc(Nc2nc3ccccc3s2)cc1)n1cncn1 (centres undefined) | 0.298 (inactive) | 0.98 | 0.959 | – | –
46 | Cc1c(F)ccc(C(=O)Nc2cc([N+](=O)[O-])ccc2N2CCN(C)CC2)c1Cl | 0.532 (inactive) | 0.409 | -0.0381 | – | –
47 | Fc1ccc(-c2nc(-c3ccccc3F)[nH]c2-c2ccncc2)cc1 | 0.595 (inactive) | -0.0932 | 0.278 | – | –
48 | NCC1CCN(c2nccc(-c3ccc4ccccc4c3)n2)CC1 | -1.15 (inactive) | 0.563 | -0.738 | – | –
49 | CC(=O)N1CCN(CCOc2ccc(C3CCN(C4=Nn5c(nnc5C(F)(F)F)CC4)CC3)cc2)CC1 | -0.519 (inactive) | -0.781 | -0.776 | – | –
50 | Cc1sc2c(c1C)C(c1ccc(Cl)cc1)=N[C@@H](CC(=O)Nc1ccc(OCCOCCOCCOCCNc3cccc4c3C(=O)N(C3CCC(=O)NC3=O)C4=O)cc1)c1nnc(C)n1-2 (some centres undefined) | -1.58 (inactive) | -2.13 | -1.49 | – | –
51 | O=C(c1c(F)ccc(NS(=O)(=O)N2CC[C@@H](F)C2)c1F)c1c[nH]c2ncc(-c3cnc(C4CC4)nc3)cc12 | -0.0874 (inactive) | 0.401 | 0.486 | – | –
52 | CCNC(=O)C#Cc1ccc2c(C(=Nc3ccc(CN(C)C)cc3)c3ccccc3)c(O)[nH]c2c1 | – | -2.66 | -2.58 | – | 535 nM (active)
53 | CCOc1cc(C(C)(C)C)ccc1C1=N[C@@](C)(c2ccc(Cl)cc2)[C@@](C)(c2ccc(Cl)cc2)N1C(=O)N1CCN(CC(=O)N2CCOCC2)CC1 | -0.291 (inactive) | 0.35 | 0.188 | – | –
54 | COc1cc2c(cc1OCCCN1CCCC1)N=C(N)C21CCC1 | -0.834 (inactive) | -0.0136 | -0.411 | – | –
55 | CN1CCN(c2ccc(-c3cccc(CN4CCOCC4)c3)cc2NC(=O)c2c[nH]c(=O)cc2C(F)(F)F)CC1 | 0.777 (inactive) | 0.269 | 0.524 | – | –
56 | CCCCNc1ncc(-c2ccc(CN3CCOCC3)cn2)c(NC2CCC(O)CC2)n1 (centres undefined) | -1.2 (inactive) | -1.14 | -0.666 | – | –
57 | C[C@H](CN(C)C)Oc1nc(Nc2cc3cccc(Cl)c3cn2)cnc1C#N | -0.234 (inactive) | 0.15 | -0.249 | – | –
58 | CCNC1(C(N)=O)CCN(c2ncnc3c2nc(-c2ccccc2Cl)n3-c2ccc(Cl)cc2)CC1 | 0.84 (inactive) | 0.367 | 0.247 | – | –
59 | COC(=O)Nc1cc(Nc2cc(NC3CC3)c3ncc(C#N)n3n2)c(Cl)c(N2CCN(C)CC2)c1 | -1.26 (inactive) | -0.992 | -1.22 | – | –
60 | COc1ccc(Cl)c(Nc2ncnc3cc(OCC4CCN(C)CC4)c(OC)cc23)c1 | -1.39 (inactive) | -0.765 | -1.02 | – | –
61 | Fc1ccc2[nH]ccc2c1-c1nc(N2CCOCC2)c2sc(CN3CCN(CC4CC4)CC3)cc2n1 | -0.813 (inactive) | -0.565 | -0.474 | – | –
62 | Cc1nnc(C[C@@H]2C=C(c3ccc(Cl)cc3)c3ccccc3-n3c(C)nnc32)o1 | 0.965 (inactive) | 0.533 | 0.589 | – | –
63 | O=C(Nc1ccnc(NC(=O)C2CC2)c1)c1c(Cl)cccc1Cl | -1.13 (inactive) | -0.966 | -0.923 | – | –
64 | CC1(C)CN(C(=O)c2ccc(-c3cccc4nc(NC(=O)C5CC5)nn34)cc2)C1 | 0.782 (inactive) | 0.925 | 1.32 | – | –
